In test [1] the test system is Human papillomavirus type 1a protein E7 (residues 44-93). Briefly: small molecules binding HPV E7 44-93 – biochemical, small-molecule microarray, residues 44-93, 635 nm fluorescence, primary screen (AID 1108).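 Also: E7 fragment applied at 1 µg/mL in TBST for 1 h at 4 C; score combines spot fluorescence with its signal to noise ratio.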 The note with it: fluorescence 635 nm, higher = more signal.
Test [2] is described as follows: hepatitis C replication reporter changes, two-sided – Huh7 cells, luciferase reporter, HCV replication inhibitor project, primary screen (AID 1109).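 Also: huh7 hepatoma cells harbouring a luciferase neomycin HCV replicon reporter; luciferase luminescence as measure of HCV replicon replication; test concentration not given here.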 The conditions noted are these: Huh7 HCV replicon luciferase reporter, 48 h; higher = more signal. A general note: Reporter assays use an easily measured gene product as a stand-in for the process of interest.
Test [3] deals with Left-right determination factor 2 (Homo sapiens) (UniProt O00292). Kind of test: small molecules binding LEFTY2 protein – biochemical, small-molecule microarray, 635 nm fluorescence scan, primary screen (AID 1110). The conditions noted are these: higher = more signal.
For test [4], the target named is Calmodulin-1 (Homo sapiens) (UniProt P0DP23). Briefly: small molecules binding calmodulin-1 with EGTA – biochemical, small-molecule microarray, Cy5-labelled CALM1, profiling panel (AID 1111).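 Also: labelled calmodulin applied in Tris saline Tween buffer holding calcium plus EGTA and DTT.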 The conditions noted are these: Cy5-CALM1 binding fluorescence, higher = more signal.
The target is the same in test [5]. Briefly: small molecules binding Ca-loaded calmodulin-1 – biochemical, small-molecule microarray, Cy5-labelled CALM1, plus calcium, artefact control for SMM control-protein annotation, profiling panel (AID 1112).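 Also: score merges spot fluorescence with signal to noise from triplicate slides.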 The note with it: Cy5-CALM1 binding fluorescence, higher = more signal.
Test [6] is described as follows: probe aWnt5a binding to arrayed compounds – biochemical, biotinylated probe, 635/667 nm fluorescence, primary screen (AID 1113).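 Also: score merges 667 nm fluorescence intensity with signal-to-noise per printed feature.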 The note with it: small-molecule microarray, higher = more signal.
Test [7] can be described thus: probe aShh binding to arrayed compounds – biochemical, biotinylated probe, 635/667 nm fluorescence, primary screen (AID 1114).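 Also: probe is biotin-labelled aShh protein from a stem cell growth factor screen; measures binding of labelled protein to compounds printed on the slide; score merges feature fluorescence at 667 nm with signal-to-noise.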 The conditions noted are these: small-molecule microarray, higher = more signal.
Test [8] is described as follows: probe aNog binding to arrayed compounds – biochemical, biotinylated probe, 635/667 nm fluorescence, primary screen (AID 1115).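 Also: probe is biotinylated aNog protein used at 0.15 µg/mL for 1 h at 4 C; z-score combines 667 nm fluorescence of each spot with its signal to noise.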 The conditions noted are these: small-molecule microarray, higher = more signal.
In test [9] the target is Torsin-1A-interacting protein 1 (Homo sapiens) (UniProt Q5JTV8). Briefly: compound microarray binding of lysate hLAP1 – cell lysate, small-molecule microarray, COS7 lysate, 635/667 nm fluorescence, primary screen (AID 1116). The note with it: 635 nm fluorescence, higher = more signal.
Test [10] concerns the target Alpha-bungarotoxin (Bungarus multicinctus) (UniProt P60615). Kind of test: compounds binding labelled alpha-BTX control protein – biochemical, small-molecule microarray, Alexa647 label, 635/667 nm fluorescence, artefact control for SMM control protein annotation, profiling panel (AID 1117). The conditions noted are these: alpha-BTX-A647 binding fluorescence, higher = more signal.

Test [11] has as its target Albumin (Bos taurus) (UniProt P02769). Kind of test: compounds binding labelled BSA control protein – biochemical, small-molecule microarray, Alexa647 label, 635/667 nm fluorescence, artefact control for SMM control protein annotation, profiling panel (AID 1118).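 Also: score merges 667 nm emission intensity and signal-to-noise per printed compound spot.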 The conditions noted are these: BSA-A647 binding, fluorescence 635 nm, higher = more signal.
Test [12] can be described thus: probe aXIP binding to arrayed compounds – biochemical, NeuroSMM set, 635/667 nm fluorescence, primary screen (AID 1119).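 Also: probe is the protein aXip251-270 applied at 1 µg/mL to compound-printed slides; binding of probe to printed compounds measured as 667 nm fluorescence plus signal to noise.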 The conditions noted are these: small-molecule microarray, higher = more signal, called active from +8 up or from −8 down.
Test [13] in a line: probe aNOTCH3 binding on compound microarray – biochemical, small-molecule microarray, 635/667 nm fluorescence, primary screen (AID 1120).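 Also: probe is a biotin-tagged antibody raised against NOTCH3 rather than NOTCH3 protein; score merges spot fluorescence near 667 nm with spot signal to noise.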 The conditions noted are these: higher = more signal.
Test [14] in a line: probe aNOTCH2 binding on compound microarray – biochemical, small-molecule microarray, 635/667 nm fluorescence, primary screen (AID 1121).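 Also: score merges feature fluorescence read at 667 nm with its signal to noise.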 The note with it: higher = more signal.
The target of test [15] is Carbonic anhydrase 2 (Homo sapiens) (UniProt P00918). Briefly: compounds binding carbonic anhydrase 2 – biochemical, small-molecule microarray, Alexa647-labelled CAII, profiling panel (AID 1122). The conditions noted are these: CAII-A647 binding fluorescence, higher = more signal.
Test [16] can be described thus: COS7 lysate on small-molecule microarray, probe aHis, 635 nm (AID 1123).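 Also: z-score combines 667nm fluorescence intensity with signal-to-noise per printed compound spot.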 The note with it: COS7 cell lysate, fluorescence, higher = more signal.
Test [17] can be described thus: probe aLAP1 signal on lysate-treated microarray – cell lysate, small-molecule microarray, COS7 lysate, primary screen (AID 1124).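 Also: lysate comes from COS7 cells expressing LAP1 and is applied at 0.3 µg/mL; score merges spot fluorescence near 667 nm with signal-to-noise over triplicate slides.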 The note with it: probe aLAP1, fluorescence, higher = more signal.
Test [18] concerns Sam68 (KHDRBS1). Briefly: compounds binding KHDRBS1 protein – biochemical, small-molecule microarray, 635 nm fluorescence, primary screen (AID 1125).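 Also: score merges 667 nm channel intensity with signal to noise over triplicate slides.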 The note with it: higher = more signal.
Test [19] deals with Chordin-like protein 2 (CHRDL2). Briefly: compounds binding chordin-like 2 – biochemical, small-molecule microarray, 635 nm fluorescence, primary screen (AID 1126).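 Also: printed compound slides probed with Chrdl2 protein at 4 µg/mL for 1 h at 4 C; score merges 667 nm emission intensity with signal to noise over three replicate slides.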 The conditions noted are these: fluorescence 635 nm, higher = more signal.
Test [20] has as its target Concanavalin-A (Canavalia ensiformis) (UniProt P02866). Kind of test: compounds binding concanavalin A lectin – biochemical, small-molecule microarray, Alexa647 label, 635 nm, artefact control for SMM control protein annotation, primary screen (AID 1127).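 Also: z combines 667 nm emission intensity with signal-to-noise across three replicate slides.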 The conditions noted are these: ConA-A647 binding fluorescence, higher = more signal.

Active and inactive are the calls of the source.

Sequence of Left-right determination factor 2 (Homo sapiens) (O00292 whole entry, looked up): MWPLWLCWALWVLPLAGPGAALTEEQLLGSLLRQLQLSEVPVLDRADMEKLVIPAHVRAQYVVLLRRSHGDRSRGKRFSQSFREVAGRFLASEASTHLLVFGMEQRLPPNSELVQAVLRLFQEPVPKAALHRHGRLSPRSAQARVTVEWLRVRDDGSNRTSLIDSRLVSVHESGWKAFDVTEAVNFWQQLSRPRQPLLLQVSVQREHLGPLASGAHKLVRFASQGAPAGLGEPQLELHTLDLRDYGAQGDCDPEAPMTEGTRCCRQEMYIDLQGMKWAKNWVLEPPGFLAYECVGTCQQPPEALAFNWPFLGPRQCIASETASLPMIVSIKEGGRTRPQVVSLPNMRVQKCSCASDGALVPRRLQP
Sequence of Concanavalin-A (Canavalia ensiformis) (P02866 whole entry, looked up): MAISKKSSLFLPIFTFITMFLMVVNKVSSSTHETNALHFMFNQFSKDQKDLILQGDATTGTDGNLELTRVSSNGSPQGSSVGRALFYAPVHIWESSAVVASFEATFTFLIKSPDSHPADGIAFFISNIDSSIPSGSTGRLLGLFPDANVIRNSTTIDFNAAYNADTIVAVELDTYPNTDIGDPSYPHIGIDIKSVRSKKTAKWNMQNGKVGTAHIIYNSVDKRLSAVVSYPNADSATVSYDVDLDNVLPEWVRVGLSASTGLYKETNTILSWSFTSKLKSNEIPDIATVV
Sequence of Albumin (Bos taurus) (P02769 whole entry, looked up): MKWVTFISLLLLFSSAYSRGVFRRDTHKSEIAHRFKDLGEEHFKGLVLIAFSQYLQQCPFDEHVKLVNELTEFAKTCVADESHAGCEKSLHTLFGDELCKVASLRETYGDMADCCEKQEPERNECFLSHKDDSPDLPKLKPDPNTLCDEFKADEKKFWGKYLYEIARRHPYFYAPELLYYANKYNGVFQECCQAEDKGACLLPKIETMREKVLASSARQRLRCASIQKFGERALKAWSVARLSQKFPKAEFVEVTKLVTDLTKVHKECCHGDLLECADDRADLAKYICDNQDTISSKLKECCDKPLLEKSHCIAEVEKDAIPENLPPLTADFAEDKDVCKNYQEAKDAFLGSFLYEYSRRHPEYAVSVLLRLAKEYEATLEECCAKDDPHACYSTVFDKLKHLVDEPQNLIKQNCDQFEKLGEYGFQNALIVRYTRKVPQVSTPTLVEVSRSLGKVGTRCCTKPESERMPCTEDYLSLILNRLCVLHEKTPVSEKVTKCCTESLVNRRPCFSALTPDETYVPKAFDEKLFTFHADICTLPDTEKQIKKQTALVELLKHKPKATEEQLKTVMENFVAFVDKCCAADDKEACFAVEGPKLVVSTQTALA
Sequence of Torsin-1A-interacting protein 1 (Homo sapiens) (Q5JTV8 whole entry, looked up): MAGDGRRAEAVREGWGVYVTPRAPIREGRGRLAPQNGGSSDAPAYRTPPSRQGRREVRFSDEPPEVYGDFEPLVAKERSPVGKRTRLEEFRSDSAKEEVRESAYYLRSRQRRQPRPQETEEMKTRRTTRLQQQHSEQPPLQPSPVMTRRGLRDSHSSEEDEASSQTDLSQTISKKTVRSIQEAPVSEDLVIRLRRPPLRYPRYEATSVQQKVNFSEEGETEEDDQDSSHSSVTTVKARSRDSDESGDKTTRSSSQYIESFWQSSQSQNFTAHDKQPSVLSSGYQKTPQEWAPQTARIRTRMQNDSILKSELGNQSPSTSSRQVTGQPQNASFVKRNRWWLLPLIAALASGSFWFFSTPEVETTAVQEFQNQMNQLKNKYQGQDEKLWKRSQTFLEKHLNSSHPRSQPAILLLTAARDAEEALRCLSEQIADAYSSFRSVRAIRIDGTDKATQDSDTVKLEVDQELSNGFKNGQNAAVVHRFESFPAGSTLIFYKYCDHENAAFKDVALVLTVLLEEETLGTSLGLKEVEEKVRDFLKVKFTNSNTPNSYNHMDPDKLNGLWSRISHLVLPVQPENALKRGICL
Sequence of Alpha-bungarotoxin (Bungarus multicinctus) (P60615 whole entry, looked up): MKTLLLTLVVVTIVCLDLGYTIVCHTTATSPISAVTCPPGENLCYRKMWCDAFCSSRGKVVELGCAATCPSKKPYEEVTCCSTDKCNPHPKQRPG

For `CC(C)C(=C=CC[C@@H](O)c1ccccc1OCCO)C[C@@H](O)c1ccccn1`, the composite z-score is 0.752 in test [1]; 0.28 in test [3]; -0.178 in test [4]; -0.34 in test [5]; -0.0751 in test [6]; -0.0553 in test [7]. The composite z-score in test [8] was -0.158; in [9], -0.221; in [10], 0.125; in test [11], 0.0682; in [13], -0.0847; in [14] it was -0.111. Further, the composite z-score is 0.738 in test [15]; 0.287 in test [16]; -0.0744 in test [17]; 0.95 in test [18]; -0.0374 in test [19]; 0.451 in [20]. Moreover, the z-score in test [2] was -1.14. Besides, the composite Z-score in test [12] was -0.776 (inactive).

For `COCCOC(=O)N1C(=O)[C@@]2(c3cc(C#Cc4ccc(OC)cc4)ccc31)[C@H](C(=O)N1CCN(c3ncccn3)CC1)[C@H]1C(=O)O[C@H](c3ccccc3)[C@H](c3ccccc3)N1[C@@H]2c1ccc(O)cc1`, the composite z-score in test [1] was 0.519; in test [3], 0.0473; in [4], 0.958; in [5] it was 0.217; in [6], -0.207; in test [7] it was -0.138. The composite z-score in test [8] is -0.366; in test [9], 0.135; in [10], 0.107; in [11] it was 0.259; in [13] it was -0.112; in test [14], -0.0277. Besides, the composite z-score is 0.287 in test [15]; 0.722 in [16]; 0.232 in test [17]; 0.634 in [18]; -0.0397 in test [19]; 0.762 in test [20]. The z-score in test [2] was -1.39. Also, the composite Z-score in test [12] is 0.0527 (inactive).

On to `C=CC[C@]1(C(=O)N2CCOCC2)N=C(c2ccc(OCCCO)cc2)O[C@H]1c1ccccc1`, for which the composite z-score in [1] was 1.18; in [3], -0.42; in test [4] it was 0.732; in [5], 1.14; in test [6], -0.0512; in test [7], 0.218. For the same compound, the composite z-score in [8] is 1.53; in test [9], 2.09; in test [10], 2.05; in test [11], 0.758; in test [13], 0.0225; in [14], -0.0906. The composite z-score in test [15] is 0.785; in test [16] it was 3.15; in test [17], 0.446; in test [18] it was 0.618; in test [19], -0.0547; in [20] it was 1.09. The z-score in [2] was -0.716. For the same compound, in test [12], the composite Z-score is -0.128 (inactive).

`CCCN1C(=O)[C@@]2(CCC(=O)OC(C)(C)C)N=C(c3ccc(OCCCO)cc3)O[C@H]2c2ccccc21`: the composite z-score is 1.11 in [1]; 0.163 in [3]; 0.786 in test [4]; -0.38 in test [5]; 0.0044 in test [6]; -0.0866 in test [7]. The composite z-score in [8] is -0.0875; in test [9], 0.816; in [10] it was 0.285; in test [11], 0.556; in test [13], 0.0225; in test [14], -0.0633. Also, the composite z-score in [15] was determined as 0.376; in [16], 1.69; in test [17], 0.0436; in test [18], 1.31; in test [19], 0.345; in test [20] it was 0.958. Further, the z-score in test [2] is -2.75. The composite Z-score in test [12] is 0.548 (inactive).

In the case of `COC(=O)[C@@]1(Cc2ccccc2)[C@H]2c3cc(C(=O)N(C)C)n(Cc4cc(C)n(C)n4)c3C[C@H]2CN1C(=O)c1ccccc1`, the composite z-score is 1.02 in test [1]; -0.279 in test [3]; 1.8 in [4]; 0.908 in test [5]; -0.319 in test [6]; -0.465 in test [7]. The composite z-score in [8] was -0.199; in test [9], 3.2; in test [10] it was 0.285; in [11], 1; in test [13] it was 0.718; in [14], 0.258. Also, the composite z-score in test [15] was 0.931; in [16], 2.63; in test [17] it was 0.993; in [18], 0.812; in test [19], -0.979; in [20] it was 0.711. This compound also registered a z-score in test [2] of -0.995. The composite Z-score in test [12] was -0.138 (inactive).

In the case of `C=C(COC)C(=O)CC[C@@H](OC(=O)c1cccnc1)c1ccc(CO)o1`, the composite z-score in [1] was 0.369; in test [3] it was 0.355; in test [4], -0.0743; in [5], -0.116; in [6], -0.1; in test [7], -0.0977. The composite z-score is 0.094 in test [8]; 0.424 in [9]; 0.285 in test [10]; 0.158 in test [11]; -0.0362 in test [13]; -0.157 in test [14]. In addition, the composite z-score in test [15] turned out to be 0.481; in [16] it was 0.387; in test [17], 0.823; in [18] it was 0.532; in test [19] it was 0.739; in test [20] it was 0.341. For the same compound, the z-score in [2] is -0.778. The composite Z-score in test [12] is 0.509 (inactive).
